Results filed as inconclusive are left out. The source made the active and inactive calls. The calls were made as follows: active = hit-call score of the fitted dose curve at least 0.9, where 1 is the maximum; inconclusive = response in the unintended direction; inactive = score below 0.9.
How the values were obtained:
[1] = TOX21_p53_BLA_p2_viability: Viability Assessment in the Tox21 HCT-116 p53 Agonism Beta-lactamase Assay, Phase 2 (AID 2283591);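 also: compound exposure lasted 16 h at 37 °C; actives lower the ATP signal meaning cytotoxicity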
Summary of the method: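 Cytotoxicity readout: CellTiter-Glo ATP luminescence, 30 min at room temperature, after the beta-lactamase read. Cells were HCT116 exposed 16 h at 37C to compounds pin-transferred at 217-fold dilution from DMSO stocks.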

[2] = biological target: Cellular tumor antigen p53 (Homo sapiens) (UniProt P04637); assay: TOX21_p53_BLA_p2_ratio: Tox21 HCT-116 p53 Agonism Beta-lactamase Assay, Ratio, Phase 2 (AID 2283592)
Sequence of Cellular tumor antigen p53 (Homo sapiens) (P04637 whole entry, looked up): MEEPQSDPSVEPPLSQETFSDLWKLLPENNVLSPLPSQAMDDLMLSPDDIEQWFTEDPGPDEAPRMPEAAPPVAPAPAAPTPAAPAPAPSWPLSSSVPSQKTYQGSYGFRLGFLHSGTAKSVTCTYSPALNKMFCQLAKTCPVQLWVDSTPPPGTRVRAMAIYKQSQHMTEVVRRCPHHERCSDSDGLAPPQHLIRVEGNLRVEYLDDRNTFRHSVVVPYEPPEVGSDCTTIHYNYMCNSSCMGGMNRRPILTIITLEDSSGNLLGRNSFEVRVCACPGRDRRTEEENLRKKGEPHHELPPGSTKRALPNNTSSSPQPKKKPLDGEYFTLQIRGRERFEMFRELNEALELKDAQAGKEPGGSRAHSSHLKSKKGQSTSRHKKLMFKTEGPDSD
Summary of the method: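 Gain-of-signal p53 agonism was scored from the beta-lactamase FRET ratio (460/530 nm, 405 nm excitation) in HCT116 cells treated 16 h at 37C, 5% CO2, with DMSO serving as negative control and baseline.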

[3] = TOX21_p53_BLA_p3_viability: Viability Assessment in the Tox21 HCT-116 p53 Agonism Beta-lactamase Assay, Phase 3 (AID 2283593);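 also: cells exposed to compound for 16 h before reading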
Summary of the method: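 Cellular ATP was quantified by CellTiter-Glo luminescence, read after 30 min at room temperature. Beforehand, HCT116 cells (4000/well) received compound 5 h post-seeding, 217-fold diluted from DMSO, then incubated 16 h at 37C.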

[4] = biological target: Cellular tumor antigen p53 (Homo sapiens) (UniProt P04637); assay: TOX21_p53_BLA_p3_ratio: Tox21 HCT-116 p53 Agonism Beta-lactamase Assay, Ratio, Phase 3 (AID 2283596)
Summary of the method: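 HCT116 p53-bla cells (4000/well) given compound in DMSO (217-fold dilution) after 5 h, incubated 16 h at 37C. CCF4-AM substrate 2 h at room temperature; 460/530 nm emission ratio, gain fitted against DMSO.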

[5] = biological target: Cellular tumor antigen p53 (Homo sapiens) (UniProt P04637); assay: TOX21_p53_BLA_p4_ratio: Tox21 HCT-116 p53 Agonism Beta-lactamase Assay, Ratio, Phase 4 (AID 2283601)
Summary of the method: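 Signal is the blue/green (460nm/530nm) ratio of cleaved versus uncleaved CCF4-AM substrate, read after 2 h substrate loading. Cells were HCT116 carrying the p53-responsive beta-lactamase reporter, dosed 16 h at 37C, 5% CO2; CellTiter-Glo measured in parallel.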

[6] = Tanguay_ZF_120hpf_MORT_legacy: (Legacy) Oregon State University Tanguay Lab 120 Hour Post-fertilization zebrafish Assay for Mortality (AID 2283633)
Summary of the method: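 Static waterborne exposure from 6 to 120 hpf at 28C of single dechorionated wild-type (5D) embryos per well, 0.64% DMSO final. Death recorded present/absent by brightfield at 24 and 120 hpf.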

[7] = Tanguay_ZF_120hpf_YSE_legacy: (Legacy) Oregon State University Tanguay Lab 120 Hour Post-fertilization zebrafish Assay for Yolk Sac Edema (AID 2283634);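 as to AC50: actives raise the incidence of yolk sac edema above the DMSO baseline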
Summary of the method: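 Presence or absence of yolk sac edema was recorded at 120 hpf in surviving larvae. These were wild-type Tropical 5D embryos, chorion removed at 4 hpf, held in static exposure at 28C from 6 hpf with 0.64% DMSO vehicle.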

[8] = TOX21_p53_BLA_p4_viability: Viability Assessment in the Tox21 HCT-116 p53 Agonism Beta-lactamase Assay, Phase 4 (AID 2283597);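 also: hits lower the luminescence signal meaning cytotoxicity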
Summary of the method: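 Following a 16 h exposure at 37C, the treated HCT116 wells were first read for the FRET ratio. They were then lysed with CellTiter-Glo, and ATP luminescence was recorded after 30 min at room temperature.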

[9] = biological target: Cellular tumor antigen p53 (Homo sapiens) (UniProt P04637); assay: TOX21_p53_BLA_p5_ratio: Tox21 HCT-116 p53 Agonism Beta-lactamase Assay, Ratio, Phase 5 (AID 2283599)
Summary of the method: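 Beta-lactamase reporter ratio (blue 460 nm over green 530 nm, 405 nm excitation) after 2 h CCF4-AM loading, in HCT-116 cells exposed 16 h at 37 C to compounds pinned at 217-fold dilution. Increases relative to DMSO baseline scored.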

[10] = TOX21_p53_BLA_p5_viability: Viability Assessment in the Tox21 HCT-116 p53 Agonism Beta-lactamase Assay, Phase 5 (AID 2283600)
Summary of the method: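 After the 460/530 nm beta-lactamase measurement, the wells received an ATP-detection luciferase reagent; signal was read 30 min later at RT. Compound treatment lasted 16 h on cells pre-incubated 5 h post-seeding.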

Measured: AC50

CCCN(C1CCN(C(=O)C2CCNCC2)CC1)[C@@H]1CCc2ccc(OC)cc2C1
not listed: [8] | [9] | [10]
inactive: all other assays above

CC(=O)OCCC(C)C
not listed: [10]
inactive: all other assays above

CCCCC(CC)COC(=O)CCCCCCCCC(=O)OCC(CC)CCCC (centres undefined)
inactive: [1] | [2] | [3] | [6] | [7]

COc1ccc(-n2nc(C(F)F)cc2-c2ccc(S(C)=O)cc2)cc1 (centres undefined)
active: [7] 24.8 µM
not listed: [5] | [10]
inactive: all other assays above

CC(C)=CCC/C(C)=C/CO
not listed: [10]
inactive: all other assays above

Cn1c(=O)c2c(ncn2C)n(C)c1=O
not listed: [10]
inactive: all other assays above

C1N2CN3CN1CN(C2)C3
not listed: [9] | [10]
inactive: all other assays above

CC(C)CC(C)(O)C#CC(C)(O)CC(C)C (centres undefined)
not listed: [9] | [10]
inactive: all other assays above

CC[C@H]1CC[C@H](NCc2cc3c(cc2OC)[C@H]2C[C@H]2C(=O)N3C)[C@H](c2ccccc2)N1
active: [4] 13.3 µM
not listed: [8] | [9] | [10]
inactive: all other assays above

CCN(C(=O)c1cc(C)cc(OC[C@H](C)Nc2ccncc2)c1)C(C)C
not listed: [10]
inactive: all other assays above

COC(=O)c1ccccc1O
not listed: [9]
inactive: all other assays above

CCCCCCCCO
not listed: [8] | [9] | [10]
inactive: all other assays above

CC(C)CCCCCCCOC(=O)CCCCC(=O)OCCCCCCCC(C)C
not listed: [8] | [9] | [10]
inactive: all other assays above

O=C1CCC(N2C(=O)c3ccccc3C2=O)C(=O)N1 (centres undefined)
not listed: [9] | [10]
inactive: all other assays above

CC(C)CCO
inactive: [1] | [2] | [3] | [8] | [6] | [7]

CC(C)=CCC/C(C)=C\CO
not listed: [9] | [10]
inactive: all other assays above

Fc1ccccc1[C@@H](F)COC1CCC(Nc2ncnc3[nH]ncc23)CC1 (some centres undefined)
active: [7] 23.9 µM
not listed: [10]
inactive: all other assays above

O=C(CCCCCCCCc1cccnc1)N1CCC(C=C(c2ccccc2)c2ccccc2)CC1
active: [1] 10 µM | [3] 28.2 µM | [4] 43.2 µM
not listed: [10]
inactive: all other assays above

COc1ccc(/C=C/S(=O)(=O)NC(=O)c2ccc(C)cc2Cl)cc1
inactive: [1] | [3] | [10] | [6]
active: [2] 28 µM | [4] 29 µM | [9] 29.5 µM | [5] 21.2 µM

CC(C)=CCCC(C)CCO (centres undefined)
not listed: [4] | [5] | [10]
inactive: all other assays above

CNCc1ccc(NC(=O)c2c[nH]c3c2C(=O)CCC3)cc1
inactive: [2] | [3] | [8] | [5] | [6] | [7]

COCCOc1cc2cc(C(=O)NC3CCN(C(C)C)CC3)n(CC(=O)Nc3ccc(Cl)cn3)c2cn1
inactive: [3] | [4] | [8] | [9] | [6] | [7]

CCOCCOCCOCCO
not listed: [3] | [8] | [10]
inactive: all other assays above

CC/C(=C\C(=N/O)C(N)=O)C(C)[N+](=O)[O-] (centres undefined)
not listed: [2] | [3] | [10]
inactive: all other assays above

CCOCCO
not listed: [3]
inactive: all other assays above

COC(=O)CC(=O)OC
not listed: [3]
inactive: all other assays above

CCNc1ccccc1
not listed: [3] | [10]
inactive: all other assays above

O=C(O)CCN(C1(C(=O)NO)CCCC1)S(=O)(=O)c1ccc(Oc2ccc(F)cc2)cc1
inactive: [2] | [3] | [6] | [7]

CC1(C)C(=O)N(Br)C(=O)N1Br
not listed: [1] | [2] | [3]
inactive: all other assays above

Cc1c(-c2cccnc2)c2ccccc2n1CCCCC(=O)O
inactive: [2] | [4] | [9] | [5] | [6]
active: [7] 51.2 µM

CCCC(=O)OCC
inactive: [2] | [3] | [4] | [6] | [7]

CCn1nc(Cc2ccccc2)cc1C1CCN(C[C@H]2C[C@H](N(C)[C@@H](C(=O)O)C(C)C)C[C@@H]2c2cccc(F)c2)CC1
not listed: [2] | [4] | [5]
inactive: all other assays above

O=C(NS(=O)(=O)/C=C/c1ccccc1)c1ccc(F)cc1Cl
inactive: [1] | [6] | [7]
active: [2] 13 µM | [4] 24.9 µM | [9] 13.5 µM | [5] 22 µM

O=C(O)CC(O)C(=O)O (centres undefined)
not listed: [3]
inactive: all other assays above

Cc1ccc(O)cc1
not listed: [1] | [3] | [10]
inactive: all other assays above

Cn1c(=O)cc(Oc2ccc(F)cc2F)c2cnc(NCC(C)(C)O)nc21
inactive: [1] | [3] | [8] | [6]
active: [7] 15.7 µM

C1=CCCC=CCCC=CCC1
not listed: [2] | [3] | [10]
inactive: all other assays above

CC(C)=CCCC(C)=CC=O
not listed: [1] | [9] | [10]
inactive: all other assays above

NC(=O)NO
not listed: [3] | [10]
inactive: all other assays above

O=c1[nH]c2ccc(S(=O)CCN3CCC(Cc4ccc(F)cc4)CC3)cc2o1 (centres undefined)
not listed: [1] | [10]
inactive: all other assays above

CC(O)CN(CCN(CC(C)O)CC(C)O)CC(C)O (centres undefined)
not listed: [3]
inactive: all other assays above

Clc1nc(Cl)c(Cl)c(Cl)c1Cl
not listed: [3]
inactive: all other assays above

O=C(O)c1cccc(Oc2ccccc2)c1
not listed: [1] | [3] | [10]
inactive: all other assays above

CC(C)CCCCCCOC(=O)c1ccc(C(=O)OCCCCCCC(C)C)c(C(=O)OCCCCCCC(C)C)c1
not listed: [2] | [5] | [10]
inactive: all other assays above

On1ccccc1=S
active: [7] 0.0413 µM
not listed: [1] | [3] | [10]
inactive: all other assays above

CC(=O)c1ccc2c(c1)[C@H](NC(=O)c1ccc(F)cc1)[C@@H](O)C(C)(C)O2
not listed: [2]
inactive: all other assays above

Cc1ccc(C)c(O)c1
not listed: [1] | [8]
inactive: all other assays above

C=CC(=C)CCC=C(C)C
not listed: [3] | [10]
inactive: all other assays above

CCOC(=O)CC(CC(=O)OCC)(OC(C)=O)C(=O)OCC
inactive: [2] | [3] | [6] | [7]

COCCOCCOCCOC
inactive: [2] | [8] | [9] | [6] | [7]
